Results as given in PubChem BioAssay.
Calls of active or inactive are those of the source.

Legend:
[1] = system: Human papillomavirus type 1a protein E7 (residues 44-93); assay: HPV1a E7 fragment binders on microarrays, primary screen, biochemical, small-molecule microarray, residues 44-93, 635 nm fluorescence (AID 1108); conditions: small-molecule microarray binding, fluorescence 635 nm; higher = more signal;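 also: E7 fragment applied at 1 µg/mL in TBST for 1 h at 4 C; score combines spot fluorescence with its signal to noise ratio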
[2] = modulators of HCV replicon luciferase signal, primary screen, HCV replication inhibitor project, Huh7 cells, luciferase reporter (AID 1109); conditions: 48 h, higher = more signal;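 also: huh7 hepatoma cells harbouring a luciferase neomycin HCV replicon reporter; luciferase luminescence as measure of HCV replicon replication; test concentration not given here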
[3] = molecular target: Left-right determination factor 2 (Homo sapiens) (UniProt O00292); assay: LEFTY2 binders on small-molecule microarrays, primary screen, biochemical, small-molecule microarray, 635 nm fluorescence scan (AID 1110); conditions: LEFTY2 binding, higher = more signal
Chain of Left-right determination factor 2 (Homo sapiens) (O00292 whole entry, looked up): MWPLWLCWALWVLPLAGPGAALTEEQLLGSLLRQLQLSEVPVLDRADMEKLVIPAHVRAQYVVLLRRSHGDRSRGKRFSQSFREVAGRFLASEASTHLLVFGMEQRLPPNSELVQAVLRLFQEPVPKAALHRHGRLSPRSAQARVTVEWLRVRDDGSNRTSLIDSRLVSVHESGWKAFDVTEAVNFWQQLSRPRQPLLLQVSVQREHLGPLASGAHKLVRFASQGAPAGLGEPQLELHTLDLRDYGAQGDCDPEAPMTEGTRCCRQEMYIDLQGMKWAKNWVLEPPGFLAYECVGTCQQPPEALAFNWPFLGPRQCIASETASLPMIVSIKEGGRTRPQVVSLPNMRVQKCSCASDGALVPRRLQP

[4] = molecular target: Calmodulin-1 (Homo sapiens) (UniProt P0DP23); assay: CALM1 binders on microarrays, EGTA buffer, profiling panel, biochemical, small-molecule microarray, Cy5-labelled CALM1 (AID 1111); conditions: Cy5-CALM1 binding fluorescence, higher = more signal;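 also: labelled calmodulin applied in Tris saline Tween buffer holding calcium plus EGTA and DTT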
[5] = molecular target: Calmodulin-1 (Homo sapiens) (UniProt P0DP23); assay: calcium-bound CALM1 binders on microarrays, profiling panel, artefact control for SMM control-protein annotation, biochemical, small-molecule microarray, Cy5-labelled CALM1, plus calcium (AID 1112); conditions: Cy5-CALM1 binding fluorescence, higher = more signal;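 also: score merges spot fluorescence with signal to noise from triplicate slides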
[6] = small-molecule microarray binders of probe aWnt5a, primary screen, biochemical, biotinylated probe, 635/667 nm fluorescence (AID 1113); conditions: higher = more signal;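 also: score merges 667 nm fluorescence intensity with signal-to-noise per printed feature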
[7] = small-molecule microarray binders of probe aShh, primary screen, biochemical, biotinylated probe, 635/667 nm fluorescence (AID 1114); conditions: higher = more signal;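 also: probe is biotin-labelled aShh protein from a stem cell growth factor screen; measures binding of labelled protein to compounds printed on the slide; score merges feature fluorescence at 667 nm with signal-to-noise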
[8] = small-molecule microarray binders of probe aNog, primary screen, biochemical, biotinylated probe, 635/667 nm fluorescence (AID 1115); conditions: higher = more signal;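 also: probe is biotinylated aNog protein used at 0.15 µg/mL for 1 h at 4 C; z-score combines 667 nm fluorescence of each spot with its signal to noise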
[9] = molecular target: Torsin-1A-interacting protein 1 (Homo sapiens) (UniProt Q5JTV8); assay: LAP1 binders from COS7 cell lysate, primary screen, small-molecule microarray, 635/667 nm fluorescence (AID 1116); conditions: COS7-hLAP1 lysate binding, 635 nm fluorescence, higher = more signal
Chain of Torsin-1A-interacting protein 1 (Homo sapiens) (Q5JTV8 whole entry, looked up): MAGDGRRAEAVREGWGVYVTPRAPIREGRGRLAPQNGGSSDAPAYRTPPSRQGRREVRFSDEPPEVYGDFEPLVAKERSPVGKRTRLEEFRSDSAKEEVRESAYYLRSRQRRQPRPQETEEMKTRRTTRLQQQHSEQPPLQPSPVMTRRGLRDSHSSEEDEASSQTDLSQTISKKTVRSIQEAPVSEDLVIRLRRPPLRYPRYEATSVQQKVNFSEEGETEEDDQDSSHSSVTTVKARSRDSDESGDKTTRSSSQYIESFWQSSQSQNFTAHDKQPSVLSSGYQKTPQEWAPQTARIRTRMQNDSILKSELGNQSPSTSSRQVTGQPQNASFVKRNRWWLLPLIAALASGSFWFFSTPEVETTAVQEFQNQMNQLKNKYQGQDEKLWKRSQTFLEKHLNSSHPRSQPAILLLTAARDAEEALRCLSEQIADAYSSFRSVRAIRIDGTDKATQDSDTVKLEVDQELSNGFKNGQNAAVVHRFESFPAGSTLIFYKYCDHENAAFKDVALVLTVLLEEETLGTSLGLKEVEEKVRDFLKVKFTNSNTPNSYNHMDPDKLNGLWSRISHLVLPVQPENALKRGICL

[10] = molecular target: Alpha-bungarotoxin (Bungarus multicinctus) (UniProt P60615); assay: alpha-bungarotoxin binders on microarray, profiling panel, artefact control for SMM control protein annotation, biochemical, small-molecule microarray, Alexa647 label, 635/667 nm fluorescence (AID 1117); conditions: alpha-BTX-A647 binding fluorescence, higher = more signal
Chain of Alpha-bungarotoxin (Bungarus multicinctus) (P60615 whole entry, looked up): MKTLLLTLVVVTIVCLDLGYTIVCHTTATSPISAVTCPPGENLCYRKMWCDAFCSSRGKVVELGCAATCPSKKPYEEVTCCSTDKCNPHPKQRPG

Albumin (Bos taurus) = Albumin (Bos taurus) (UniProt P02769); assay: bovine serum albumin binders on microarray, profiling panel, artefact control for SMM control protein annotation, biochemical, small-molecule microarray, Alexa647 label, 635/667 nm fluorescence (AID 1118); conditions: BSA-A647 binding, fluorescence 635 nm, higher = more signal;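 also: score merges 667 nm emission intensity and signal-to-noise per printed compound spot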
Chain of Albumin (Bos taurus) (P02769 whole entry, looked up): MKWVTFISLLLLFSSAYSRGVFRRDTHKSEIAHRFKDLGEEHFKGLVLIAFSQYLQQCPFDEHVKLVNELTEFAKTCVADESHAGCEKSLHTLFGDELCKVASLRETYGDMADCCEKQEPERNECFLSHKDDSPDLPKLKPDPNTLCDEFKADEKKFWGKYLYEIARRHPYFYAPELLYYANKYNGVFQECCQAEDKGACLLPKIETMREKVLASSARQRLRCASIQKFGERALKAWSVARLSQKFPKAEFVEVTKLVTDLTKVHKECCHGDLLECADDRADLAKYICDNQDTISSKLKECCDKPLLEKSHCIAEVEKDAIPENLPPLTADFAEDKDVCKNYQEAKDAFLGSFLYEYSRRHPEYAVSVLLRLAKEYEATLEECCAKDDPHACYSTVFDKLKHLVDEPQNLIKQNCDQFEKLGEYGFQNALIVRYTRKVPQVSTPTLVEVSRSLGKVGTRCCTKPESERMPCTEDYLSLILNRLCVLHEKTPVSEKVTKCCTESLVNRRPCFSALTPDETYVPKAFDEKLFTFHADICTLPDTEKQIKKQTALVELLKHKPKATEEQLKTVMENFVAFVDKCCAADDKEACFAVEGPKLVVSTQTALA

[11] = small-molecule microarray binders of probe aXIP, primary screen, biochemical, NeuroSMM set, 635/667 nm fluorescence (AID 1119); conditions: higher = more signal, called active from +8 up or from −8 down;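 also: probe is the protein aXip251-270 applied at 1 µg/mL to compound-printed slides; binding of probe to printed compounds measured as 667 nm fluorescence plus signal to noise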
[12] = small-molecule binders of probe aNOTCH3, primary screen, biochemical, small-molecule microarray, 635/667 nm fluorescence (AID 1120); conditions: higher = more signal;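 also: probe is a biotin-tagged antibody raised against NOTCH3 rather than NOTCH3 protein; score merges spot fluorescence near 667 nm with spot signal to noise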
[13] = small-molecule binders of probe aNOTCH2, primary screen, biochemical, small-molecule microarray, 635/667 nm fluorescence (AID 1121); conditions: higher = more signal;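 also: score merges feature fluorescence read at 667 nm with its signal to noise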
[14] = molecular target: Carbonic anhydrase 2 (Homo sapiens) (UniProt P00918); assay: CAII small-molecule binders, profiling panel, biochemical, small-molecule microarray, Alexa647-labelled CAII (AID 1122); conditions: CAII-A647 binding fluorescence, higher = more signal
[15] = COS7 lysate on small-molecule microarray, probe aHis, 635 nm (AID 1123); conditions: COS7 cell lysate, fluorescence, higher = more signal;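 also: z-score combines 667nm fluorescence intensity with signal-to-noise per printed compound spot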
[16] = compound binding in COS7 lysate, probe aLAP1, primary screen, cell lysate, small-molecule microarray (AID 1124); conditions: probe aLAP1, fluorescence, higher = more signal;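 also: lysate comes from COS7 cells expressing LAP1 and is applied at 0.3 µg/mL; score merges spot fluorescence near 667 nm with signal-to-noise over triplicate slides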
Sam68 (KHDRBS1) = assay: Sam68 small-molecule binders, primary screen, biochemical, small-molecule microarray, 635 nm fluorescence (AID 1125); conditions: small-molecule microarray binding, higher = more signal;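 also: score merges 667 nm channel intensity with signal to noise over triplicate slides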
[17] = system: Chordin-like protein 2 (CHRDL2); assay: CHRDL2 small-molecule binders, primary screen, biochemical, small-molecule microarray, 635 nm fluorescence (AID 1126); conditions: small-molecule microarray binding, fluorescence 635 nm; higher = more signal;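 also: printed compound slides probed with Chrdl2 protein at 4 µg/mL for 1 h at 4 C; score merges 667 nm emission intensity with signal to noise over three replicate slides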
[18] = molecular target: Concanavalin-A (Canavalia ensiformis) (UniProt P02866); assay: ConA small-molecule binders, primary screen, artefact control for SMM control protein annotation, biochemical, small-molecule microarray, Alexa647 label, 635 nm (AID 1127); conditions: ConA-A647 binding fluorescence, higher = more signal;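 also: z combines 667 nm emission intensity with signal-to-noise across three replicate slides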
Chain of Concanavalin-A (Canavalia ensiformis) (P02866 whole entry, looked up): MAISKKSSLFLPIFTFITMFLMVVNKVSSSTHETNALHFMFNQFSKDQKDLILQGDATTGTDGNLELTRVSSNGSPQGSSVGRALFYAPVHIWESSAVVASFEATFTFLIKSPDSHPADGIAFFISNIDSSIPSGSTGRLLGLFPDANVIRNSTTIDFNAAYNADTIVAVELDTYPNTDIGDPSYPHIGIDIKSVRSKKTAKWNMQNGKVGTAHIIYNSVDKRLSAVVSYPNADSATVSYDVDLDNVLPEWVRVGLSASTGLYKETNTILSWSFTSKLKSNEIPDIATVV

Compound	composite z-score [1]	z-score [2]	composite z-score [3]	composite z-score [4]	composite z-score [5]	composite z-score [6]	composite z-score [7]	composite z-score [8]	composite z-score [9]	composite z-score [10]	composite z-score (Albumin (Bos taurus))	composite Z-score [11]	composite z-score [12]	composite z-score [13]	composite z-score [14]	composite z-score [15]	composite z-score [16]	composite z-score (Sam68 (KHDRBS1))	composite z-score [17]	composite z-score [18]
O=C1C=C(c2ccccc2)C(=O)c2ccc([C@H]3Oc4ccccc4S(=O)(=O)N4CCC[C@@H]34)cc21	-1.08	-4.28	-0.272	-0.623	-0.351	-0.172	-0.117	-0.23	-0.239	-0.0257	-0.878	0.159 (inactive)	-0.185	-0.161	-0.48	-0.811	-0.534	-1.05	0.594	-0.388
COCCOC(=O)N1C(=O)[C@@]2(c3cc(C#CCC(C(=O)OC)C(=O)OC)ccc31)[C@H](C(=O)N1CCc3cc(OC)c(OC)cc3C1)[C@H]1C(=O)O[C@H](c3ccccc3)[C@H](c3ccccc3)N1[C@@H]2c1ccc(OCCO)cc1	1.39	-0.45	0.608	0.756	-0.551	-0.006	-0.1	-0.103	0.0568	2.16	-0.525	0.654 (inactive)	0.15	-0.0357	0.357	1.2	0.519	1.29	0.837	1.11
COc1ccc(CN(C2=CC[C@@]3(C(N)=O)C(=O)C(Cl)=C(Cl)C(=O)[C@@]3(C#N)C2)S(=O)(=O)c2ccc(Br)cc2)cc1	0.731	-1.56	-0.885	1.1	0.391	-0.11	-0.0769	0.784	1.02	-0.181	1	0.317 (inactive)	-0.128	-0.0273	0.863	1.84	0.834	0.295	-1.54	0.0331
C[N+](C)(C)CCCC[C@@H]1NC(=O)[C@H]2C[C@@H](C(=O)NCCCCCCN)[C@@H](c3ccc(O)cc3)N2C1=O	1.17	-0.481	0.0608	0.756	0.342	0.127	0.541	0.0561	0.567	0.925	0.98	0.289 (inactive)	0.201	0.14	0.685	1.08	-0.186	1.23	-0.117	1.13
[N-]=[N+]=NCc1ccccc1C[C@@]1(C(=O)N2CCOCC2)N=C(c2ccc(OCCCO)cc2)O[C@@H]1c1ccccc1	1.45	-3.27	0.285	1.83	0.997	0.0597	0.412	-0.549	2.09	0.916	0.851	0.879 (inactive)	0.056	0.0012	0.617	2.92	0.491	1.11	-0.577	1.08
COCCOC(=O)N1C(=O)[C@@]2(c3cc(C#CC4=CCCCC4)ccc31)[C@H](c1ccccc1OCCO)N1[C@H](c3ccccc3)[C@H](c3ccccc3)OC(=O)[C@H]1[C@@H]2C(=O)N1CCCCCCC1	1.38	-2.94	0.225	-0.529	0.258	-0.0327	-0.493	-0.345	1.08	0.973	-0.0107	0.181 (inactive)	-0.582	-0.26	0.592	2.23	0.22	1.34	0.323	0.592
O=C(CS)NCCCCCNC(=O)[C@@H]1C[C@@H]2C(=O)N3CCC[C@H]3C(=O)N2[C@@H]1c1cccc(OCCO)c1	1.42	-0.367	-0.429	1.39	-1.29	-0.073	-0.16	-0.565	1.76	1.14	-0.105	1.11 (inactive)	-0.284	-0.258	0.747	2.18	0.503	0.246	0.712	0.91
COC(=O)[C@H](Cc1ccccc1)N1CC(/C=C/C2CC2)=C[C@H]1[C@H](O)Cc1ccccc1	0.484	-4.03	0.396	0.405	-0.647	-0.0944	-0.0693	0.287	0.425	1.2	0.59	-0.0662 (inactive)	-0.095	-0.14	0.456	0.726	0.148	1.2	0.732	0.981
Cc1ccc(S[C@]2(C(=O)O)CC(=O)N(C3Cc4ccccc4C3)[C@@H]2c2ccc(CO)cc2)cc1	0.0922	-0.0907	-1.07	0.967	1.1	0.0077	-0.0322	0.649	0.0148	0.0125	0.0322	0.736 (inactive)	-0.102	-0.057	0.727	2.65	0.826	0.667	-1.8	-0.458
COc1cc2c(cc1OC)CN(C(=O)[C@@H]1[C@H]3C(=O)O[C@H](c4ccccc4)[C@H](c4ccccc4)N3[C@H](c3ccc(OCCO)cc3)[C@@]13C(=O)Nc1ccc(C#CC4(O)CCCCCC4)cc13)CC2	1.34	-1.34	0.866	1.52	-0.225	0.0596	0.0985	-0.111	1.37	1.69	0.872	0.266 (inactive)	0.398	-0.166	0.543	2.03	0.514	1.32	0.978	1.13
CCOC(=O)C[C@H]1[C@H](OC(=O)c2ccc(C(=O)c3ccccc3)cc2)[C@@H](NC(=O)Cc2ccc(OC)cc2)c2cc(OCCCO)ccc2N1C(=O)c1ccccc1	0.41	-1.15	0.117	0.0574	0.425	0.112	-0.237	0.0775	0.516	0.168	0.585	0.324 (inactive)	0.0203	-0.0877	0.188	0.409	-0.0137	0.428	-0.0656	0.278
COc1cc2c(cc1O)C(C)N(Cc1ccc([N+](=O)[O-])o1)CC2 (stereo not given)	1.28	-0.616	0.0215	2.21	1.21	0.138	-0.153	-0.335	0.961	1.95	0.831	0.0948 (inactive)	0.348	0.0746	0.512	0.68	1.57	1.33	-0.622	1.17
O=C1C[C@@](C(=O)NCCN2CCOCC2)(c2ccc([N+](=O)[O-])cc2)[C@@H](c2ccc(CO)cc2I)N1C1CCCCC1	1.18	-2.66	0.369	-0.413	-0.173	-0.0445	0.0611	0.079	0.646	1.43	0.614	0.142 (inactive)	-0.095	-0.14	0.659	1.74	1.07	0.761	0.473	0.416
COCCOC(=O)N1C(=O)[C@@]2(c3cc(C#Cc4ccc(OC)cc4)ccc31)[C@H](C(=O)Nc1nc3ccccc3s1)[C@H]1C(=O)O[C@H](c3ccccc3)[C@H](c3ccccc3)N1[C@@H]2c1ccc(OCCO)cc1	1.17	-2.19	0.785	0.762	-0.621	-0.0704	-0.223	-0.268	0.179	1	-0.0497	0.308 (inactive)	0.0493	-0.0539	0.458	0.757	-0.38	1.31	0.68	1.16
CC(C)[Si](C#CCCCC#N)(O[C@H](c1ccccc1)c1cn([C@H](CO)Cc2ccccc2)nn1)C(C)C	0.385	-1.33	0.36	1.11	0.295	-0.0459	-0.0793	0.0392	0.222	0.559	0.992	0.727 (inactive)	-0.15	-0.161	0.456	0.605	0.936	1.11	-0.006	1.16
COc1ccc(CCN2C(=O)[C@@]3(Cc4ccccc42)c2ccccc2C(=O)N(Cc2ccccc2OC)[C@H]3c2ccc(CO)cc2)cc1	-0.131	-0.601	-1.03	0.0678	0.466	-0.1	-0.155	0.898	-0.119	-0.749	0.282	-0.0127 (inactive)	-0.177	-0.0785	0.162	0.215	-0.778	-0.232	-0.761	-0.516
O=C1C2C=CC(C(O)c3ccc(Br)cc3)N(Nc3ccccc3F)C2C(=O)N1c1ccccc1 (stereo not given)	0.861	-0.445	-0.134	0.0034	0.666	-0.0718	-0.0626	-0.571	-0.147	0.225	0.826	0.0051 (inactive)	-0.038	-0.126	0.762	1.58	0.358	0.68	0.0957	0.667
O=C1O[C@@H](c2ccccc2)[C@@H](c2ccccc2)N2[C@@H](c3ccc(O)cc3)[C@]3(C(=O)Nc4ccc(C#CC5(O)CCCCCC5)cc43)[C@@H](C(=O)NC[C@H](O)c3ccccc3)[C@H]12	1.39	-0.737	-0.817	0.122	0.208	-0.0276	-0.138	0.0841	1.15	0.203	0.0697	0.2 (inactive)	-0.262	-0.0984	0.547	1.05	0.632	0.686	-0.703	0.221
COc1cc(OC)c(C(O)C2C=CC3C(=O)N(c4ccccc4)C(=O)C3N2Nc2ccccc2)cc1Br (stereo not given)	1.4	-0.801	-0.263	1.02	0.285	-0.0346	-0.138	-0.0604	0.474	0.665	0.911	-0.565 (inactive)	0.245	-0.117	0.457	1.33	0.468	1.19	-1.07	1.1
O=C1O[C@H](c2ccccc2)[C@H](c2ccccc2)N2[C@H]1[C@@H](C(=O)Nc1nc3ccccc3s1)[C@]1(C(=O)Nc3ccc(C#CCCO)cc31)[C@H]2c1ccc(O)cc1	1.4	-0.829	0.691	0.628	-0.0808	-0.0519	-0.0035	-0.28	0.799	0.369	0.497	-0.0959 (inactive)	0.199	-0.156	0.5	1.75	0.278	1.02	0.172	1.16
